Shown are actives, neighbours in structure and some others; about 3.2% of the full set was active somewhere.
CHT inh – inhibitors of human choline transporter CHT | 0.86% of 310,000 active | High affinity choline transporter 1 (Homo sapiens), Q9GZV3 | B-score at 10 µM | CHT-expressing cells, membrane potential dye, choline response; active compounds read low;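 active = B-score over 3 SD under the library average, and starting fluorescence ratio not unusually high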;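 note: choline stimulus applied at its EC90 after an EC20 pre-addition; B-score computed on integrated fluorescence ratio after choline addition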
TMEM16A act – TMEM16A chloride channel activators or potentiators, primary screen, cell-based, HTS | AID 623877, 2012 | B-score at 10 µM | 0.3% of 340,000 active | HEK293 TMEM16A/YFP-H148Q/I152L, iodide quench fluorescence; active compounds read low;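 active = fluorescence-ratio B-score plate-corrected deviation score at least 3 library SD below zero, with starting fluorescence score within 5 deviations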;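 note: channel opened by trigger with iodide after compound preincubation; score built on the fluorescence ratio of max minus min over baseline; more negative score means more quench and so TMEM16A activation or potentiation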
CHT allo act – CHT positive allosteric modulators, primary screen, cell-based, membrane potential dye, choline EC20; B-score at 10 µM; CHT-expressing cells; active compounds read high; LV-AA mutant CHT in HEK293 cells; AID 488977, 2010; 0.49% of 310,000 active;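 active = initial fluorescence not abnormally high and integrated response B-score, plate-corrected, over 3 SD above library mean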
Rce1 inhib – yeast Rce1p protease inhibitors, primary screen, biochemical, fluorescence, cell-free homogeneous. CAAX prenyl protease 2 (Saccharomyces cerevisiae (strain ATCC 204508 / S288c)), Q03530. yeast membranes, quenched prenylated peptide cleavage fluorescence. calls only. 0.27% of 290,000 active. AID 2563, 2010;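 active = fall in fluorescence gain of 50% or more versus controls, with final raw signal at or below 3038400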;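 note: plate controls were neutral control wells for no effect and wells lacking membranes for full effect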
Kir21 inh – inhibitors of mouse Kir2.1 inward-rectifier potassium channel; Inward rectifier potassium channel 2 (Mus musculus), P35561; HEK293-Kir2.1, FluxOR thallium flux fluorescence; active compounds read low; B-score at 10 µM; 0.85% of 310,000 active; AID 1672, 2009;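 active = fluorescence ratio B-score at or below minus 3 SD of library scores, with starting-brightness B-score within 2 SD, cut at about -4.2 in these data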;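 note: channel flux triggered by added potassium and thallium sulfate stimulus; B-score of peak minus minimum fluorescence over baseline after thallium stimulus; more negative B-score means stronger Kir2.1 block with less thallium influx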
Target sequence (P35561 whole entry, looked up): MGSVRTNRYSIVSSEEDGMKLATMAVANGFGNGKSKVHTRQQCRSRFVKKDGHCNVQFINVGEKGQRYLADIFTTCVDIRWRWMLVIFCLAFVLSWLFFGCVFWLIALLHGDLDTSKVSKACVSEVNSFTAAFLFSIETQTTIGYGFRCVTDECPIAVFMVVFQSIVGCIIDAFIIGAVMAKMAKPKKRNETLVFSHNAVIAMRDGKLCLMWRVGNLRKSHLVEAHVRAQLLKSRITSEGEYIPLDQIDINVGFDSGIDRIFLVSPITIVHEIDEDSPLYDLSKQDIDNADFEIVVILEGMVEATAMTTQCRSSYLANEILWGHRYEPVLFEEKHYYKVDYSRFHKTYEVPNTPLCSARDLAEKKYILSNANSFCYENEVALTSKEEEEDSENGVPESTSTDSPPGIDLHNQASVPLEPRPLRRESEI
ANO1 block – TMEM16A chloride channel inhibitors, primary screen, cell-based, HTS | normalized B-score (activity score, 25-100; higher = stronger inhibition) at 10 µM | HEK293 TMEM16A/YFP iodide influx fluorescence, ionomycin | 1.2% of 310,000 active | AID 588511, 2011;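 active = ratio plate-corrected score three or more library SD toward inhibition, starting fluorescence score within five deviations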;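 note: score derived from kinetic fluorescence span divided by baseline fluorescence per well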
* = called active by the depositor; i = inactive; . = not tested or not shown; + = active, no number.

SMILES	CHT inh	TMEM16A act	CHT allo act	Rce1 inhib	Kir21 inh	ANO1 block
CCOC(=O)c1ccccc1NC(=O)COC(=O)CSc1ccccc1	i	i	i	i	-0.33	i
N#Cc1cccc(NC(=O)CN2C(=O)NC(Cc3ccccc3)C2=O)c1 (stereo not drawn)	i	i	i	i	-0.18	i
CC(C)C[C@H]1CN=C(N(C)C)N1CCc1cccc(F)c1	.	i	.	.	.	.
CC1CCCCC12NC(=O)N(CC(=O)OCc1cccc(F)c1)C2=O (stereo not drawn)	.	-20*	.	.	.	.
O=S(=O)(/N=C(\Sc1ccc(Cl)cc1)c1ccccc1)c1ccccc1	i	i	i	i	-2.1	i
COc1cc(SC#N)ccc1N=Cc1c(C)[nH]n(-c2ccc(C)c(C)c2)c1=O	i	-13*	i	i	0.89	i
CS(=O)(=O)c1ccccc1C(=O)N(CCc1ccccc1)Cc1ccccc1	i	i	i	i	-0.24	i
CC(C)NC(=O)CCc1nnc(Cc2cccc(C(F)(F)F)c2)o1	i	i	i	i	0.97	i
COC(=O)C1Cc2c([nH]c3ccccc23)C2(CCN(Cc3ccccc3)CC2)N1 (stereo not drawn)	i	i	i	i	-6.8*	i
CCCCn1c(NC(=O)CC)c(C#N)c2nc3ccccc3nc21	i	i	i	i	-0.7	i
CCOC(=O)C1CCN(C(=O)CN(C)S(=O)(=O)c2ccc3c(c2)c(=O)n(C)c(=O)n3C)CC1	i	i	i	i	0	i
Oc1c(Cl)cc(Cl)cc1Sc1cc(Cl)cc(Cl)c1O	i	.	i	i	0.96	100*
COc1ccc(CC(=O)NNC(=O)CSc2ccc(C)cc2)cc1	i	-7.1*	i	i	0.28	i
CCCCN(C(=O)CN1C(=O)C2CCCCC2C1=O)c1c(N)n(CCC)c(=O)[nH]c1=O (stereo not drawn)	i	i	i	i	-0.95	i
O=C(NCc1cccc(Cl)c1)c1cc(COc2ccc3ncccc3c2)on1	i	i	i	i	-0.11	100*
N#CC1=C(SCC(=O)NC23CC4CC(CC(C4)C2)C3)NC(=O)C(C#N)C12CCCCC2 (stereo not drawn)	i	i	i	i	0.47	100*
COCCCNc1nc(-c2ccc(Cl)cc2)nc2ccccc12	i	i	i	.	-0.71	25*
CN(C)Cc1ccccc1C(O)(c1ccccc1)c1ccccc1	i	i	i	i	-4.7*	i
N#CC1(NC(=O)CSc2nnc(Nc3ccccc3F)s2)CCCC1	.	i	.	.	.	.
CCOc1ccc(-n2cc(C(=O)c3cc(Cl)ccc3O)cc(C#N)c2=O)cc1	i	i	i	i	-2	25*
COc1ccc(Cl)cc1C(=O)NNC(=S)NC(=O)c1cc(-c2ccc(Cl)cc2)nc2ccccc12	i	i	i	i	1	100*
Cc1nn(-c2ccc(C(=O)N3CCN(S(=O)(=O)c4ccccc4C(F)(F)F)CC3)cc2)c(C)c1Cl	.	-5.8*	.	.	.	.
CCOC(=O)c1cnc(-n2nc(C)cc2C)nc1NC1CCCCC1	i	i	i	i	1.8	100*
CC(C)(C)n1nnnc1C(c1ccc(F)cc1)N(Cc1ccc(F)cc1)Cc1ccco1 (stereo not drawn)	i	-5.1*	i	i	-0.17	i
COc1ccc(CNC(=O)Cc2cn(C)c3ccccc23)c(OC)c1	i	i	i	i	-4.3*	i
SMILES	CHT inh	TMEM16A act	CHT allo act	Rce1 inhib	Kir21 inh	ANO1 block
O=C(NC1CCCC1)c1cc(=O)[nH]c2ccccc12	i	i	i	i	-0.66	i
COC(=O)c1ccc2c(c1)C(C)(C)C(/C=C/c1ccccc1O)=[N+]2C	i	i	7.2*	.	-11	i
CCOC(=O)C1CCN(Cc2cccc(Oc3ccccc3)c2)CC1	i	i	i	i	-6.1*	i
O=C(c1ccccc1SCc1ccccc1)N1CCCCCC1	i	i	i	i	-4.5*	i
COc1ccc(CNCCC(c2ccccc2)c2ccc3c(c2)OCO3)cc1 (stereo not drawn)	i	i	i	i	-8.1*	i
Cc1ccc(N=Cc2c(O)n(C)c(=O)n(C)c2=O)nc1	i	i	i	+	0.06	i
O=C(Nc1ccc(NC(=O)c2ccccc2Cl)nc1)c1ccco1	i	i	i	i	-1.3	i
CCOC(=O)c1c(C)n(-c2ccccc2)c2ccc(O)c(CN(C)C)c12	i	i	i	i	-4.7*	i
COc1ccc(CNC(=O)COc2cc(O)c3c(c2)OC(C)(C)CC3=O)cc1	i	i	i	i	-0.11	i
CCNC(=O)N1CCC(n2nccc2NC(=O)CCCc2ccccc2)CC1	i	i	i	i	0.45	i
O=C(Cn1nc(-c2ccccc2)ccc1=O)NCc1ccc2c(c1)OCO2	i	i	i	i	-0.29	i
CCOC(=O)/C=C/C(=O)Nc1cccc([N+](=O)[O-])c1	i	i	i	i	-6.2*	i
CC12CCC(C(=O)NNc3ccccc3)(OC1=O)C2(C)C (stereo not drawn)	i	i	i	i	-0.04	i
CCOC(=O)CN1C(=O)N[C@@H](c2cccc(F)c2)C(C(=O)OC)=C1C	i	i	i	i	-6.1*	i
CC1(C)OC(C)(C)/C(=C/Nc2ccccc2)C1=O	i	i	i	i	-1.8	i
CN1C(N)=NC(=O)/C1=C\c1ccc(Br)cc1	i	i	i	i	0.2	i
O=C(CC(NC(=O)c1ccccc1)c1ccccc1)Nc1cccc2ccccc12 (stereo not drawn)	i	i	i	i	1.4	i
Cc1cccc(NC(=O)C2CCN(S(=O)(=O)c3c(C)c(C)cc(C)c3C)CC2)n1	i	i	i	i	0.93	100*
Cc1cc2c(=O)n(Cc3ccco3)c(SCC(=O)c3ccc(Cl)s3)nc2s1	i	i	i	i	1.7	25*
CC(C)(C)C1CCC2(CC1)C(C#N)=C(SCC(=O)NC1CCCCC1)NC(=O)C2C#N (stereo not drawn)	i	i	i	i	-1.9	100*
CC1=CC(C)(C)N(C(=O)CSc2nnc(N)s2)c2cc(C)c(C)cc21	i	i	i	i	-0.68	i
COc1ccc(OCCN2CCN(C(=O)c3ccc(OC)cc3)CC2)cc1	i	i	i	i	-2.8	100*
Cc1cccc(S(=O)(=O)NNC(=O)Cc2cccn2C)c1	i	i	i	i	-0.16	25*
CCC(=O)Nc1cccc(NC(=S)NC(=O)c2cccs2)c1	i	i	i	+	-0.48	i

Screening results as filed in PubChem BioAssay.
